Assay outcomes from PubChem.
AmpC no deterg – inhibitors of E. coli AmpC beta-lactamase without detergent; AmpC nitrocefin hydrolysis, absorbance 480 nm, 0.0001% Triton; 330,000 compounds, 0.52% hits; P00811; Potency, µM (top dose mostly 57.1 µM), for the others: at the highest dose activity change, negative = inhibition, usual class: inhibitors;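 note: plate controls were no compound for no effect and no enzyme for full effect; nearly all actives have a fitted effect of over 20% in size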
Target sequence (P00811 whole entry, looked up): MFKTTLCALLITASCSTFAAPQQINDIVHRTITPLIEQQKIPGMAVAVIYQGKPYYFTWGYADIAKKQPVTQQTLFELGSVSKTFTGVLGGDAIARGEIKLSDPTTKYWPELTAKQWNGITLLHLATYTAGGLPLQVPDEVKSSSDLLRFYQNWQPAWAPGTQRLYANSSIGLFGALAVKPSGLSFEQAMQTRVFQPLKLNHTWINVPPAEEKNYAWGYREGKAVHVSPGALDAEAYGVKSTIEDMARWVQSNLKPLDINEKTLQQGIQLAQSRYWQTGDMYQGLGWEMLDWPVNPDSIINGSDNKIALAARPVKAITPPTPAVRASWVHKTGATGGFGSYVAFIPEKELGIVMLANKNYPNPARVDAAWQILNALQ
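20 mM phosphate pH 7.0 + 0.01% (detergent screen) or 0.0001% Triton X-100; 5.3 nM AmpC reagent; cpd preinc 15 min RT; nitrocefin (800 uM stock) to start; A480 q20 s × 4 min; Activity was normalised to no-enzyme and no-compound control wells.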
AMA1 RON2 block – disrupts binding of P. falciparum AMA1 to RON2; AlphaScreen AMA1-biotinylated RON2 peptide binding; AID 720542; Potency, µM (doses to about 58.2 µM), without a hit: at the top dose activity change, negative = inhibition, hits mostly inhibitors; 360,000 compounds, 0.2% hits;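 note: 0% = vehicle wells and -100% = peptide control; nearly all actives have a fitted effect of over 45% in size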
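AMA1 (3D7) with his tag at 25 nM final met compounds first, then biotinylated RON2 peptide at 25 nM; detection used donor plus acceptor beads, 10 µg/mL apiece, read by AlphaScreen after 30 min at room temperature.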
FMDV antiviral – antivirals against foot and mouth disease virus | 410,000 compounds, 1.2% hits | Potency, µM (titrated, usually from 57.9 µM), without a hit: top-dose activity change, negative = inhibition, actives largely listed as inhibitors | FMDV antiviral cell-based qHTS; calls by dose curve; tested in HEK293T cells; note: read-out not given here; nearly all actives have a fitted effect of over 45% in size
Sm TGR inh – inhibitors of Schistosoma mansoni thioredoxin glutathione reductase | Q962Y6 | purified TGR, DTNB reduction, TNB absorbance 405 nm | Potency, µM (doses to about 114 µM), for the others: at the highest dose activity change, negative = inhibition, usual class: inhibitors | 360,000 compounds, 3% hits; note: nearly all actives have a fitted effect of over 60% in size
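First, TGR (20 nM dispensed) and NADPH were mixed with compound. Second, a 15 min room-temperature incubation followed. Third, further NADPH and then DTNB were added to start the reaction. Finally, TNB absorbance was monitored kinetically.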
AmpC inh detg – inhibitors of E. coli AmpC beta-lactamase with detergent | AmpC hydrolysis of nitrocefin, absorbance 480 nm, 0.01% Triton | Potency, µM (top dose mostly 114 µM), for the others: at the top dose activity change, negative = inhibition, actives largely listed as inhibitors | P00811 | 370,000 compounds, 0.041% hits | AID 485294;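 note: 0% = no-compound wells and -100% = no-enzyme wells; nearly all actives have a fitted effect of over 25% in size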
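20 mM phosphate pH 7.0 + 0.01% (detergent screen) or 0.0001% Triton X-100; 5.3 nM AmpC reagent; cpd preinc 15 min RT; nitrocefin (800 uM stock) to start; A480 q20 s × 4 min; Activity was normalised to no-enzyme and no-compound control wells.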
* = called active by the depositor; ? = inconclusive; nt = not tested or not shown; [ ] = another dose, or the depositor's remark. Most compounds without a hit are left out; they make up all but 4.1% or so of the library. Unless noted, calls come from the whole dose curve; as a rule, active = well fitted curve in the direction sought with a large enough effect; inconclusive = small, poorly fitted or top-dose-only effect, or another doubt; inactive = no such curve, though single readings can be large; an effect the other way counts as inactive or inconclusive. Unless noted, % is set by controls: 0 for no effect and ±100 for the full control effect; potency is the fitted concentration of half-maximal effect.

SMILES	AmpC no deterg	AMA1 RON2 block	FMDV antiviral	Sm TGR inh	AmpC inh detg
Cc1c(Cl)ccc2c1NC(=O)C21NC(CCC(N)=O)[C@H]2C(=O)N(c3ccc(Cl)cc3)C(=O)[C@H]21 (some centres undefined)	126%	0%	?	35µM*	-15%
O=C(N/N=C/c1ccc(N2CCCCC2)o1)c1ccccc1[N+](=O)[O-]	-17%	21%	-18%	4µM*	?
Nc1ccc(-c2cc3ccccc3oc2=O)cc1	-14%	0%	1.1µM*	-11%	0%
O=C(c1cc(C(F)(F)F)cc(C(F)(F)F)c1)N1CCC[C@@]2(CCN(Cc3ccncc3)C2)C1	nt	nt	-6%	nt	nt
Cc1ccc2oc(=O)c3cc(C(=O)N4CCN(c5ccccc5F)CC4)sc3c2c1	nt	nt	-3%	-4%	-11%
CC[C@]1(O)C[C@@H]2CN(CCc3c([nH]c4ccccc34)[C@@](C(=O)OC)(c3cc4c(cc3OC)N(C)C3[C@]45CCN4CC=C[C@](CC)(C45)[C@@H](OC(C)=O)[C@]3(O)C(=O)OC)C2)C1 (some centres undefined)	nt	nt	-20%[27 µM]	nt	nt
CO/N=C(\C(=O)N[C@@H]1C(=O)N2C(C(=O)OCOC(=O)C(C)(C)C)=C(/C=C\c3scnc3C)CS[C@H]12)c1csc(N)n1	nt	nt	1%	nt	nt
CC(=O)OC1CC(OC(C)=O)[C@]2(C)C(CC(=O)[C@]3(C)C2CC[C@@]2(C)C(C(=O)O)OC(=O)C4OC423)C1(C)C (some centres undefined)	nt	nt	6%	nt	nt
CCC(=O)N1CCN(c2ccc(NC(=O)c3cc4ccccc4o3)cc2Cl)CC1	83%	-3%	8.9µM*	6%	3%
COc1ccc(CN(C)Cc2c(O)ccc3cc(Br)ccc23)cc1OC	12%	34%	-4%	8.9µM*	-12%
COc1ccc(Cl)cc1N=Nc1ncc[nH]1	nt	nt	-18%	nt	nt
Cc1ccc(NS(=O)(=O)c2ccc(-c3cc(C)no3)cc2)c(Br)c1	nt	nt	-19%	7%	12%
S=C(Nc1ccc(Nc2ccccc2)cc1)NC1CCCCCC1	-33%	-19%	28µM*	nt	12%
Cc1ccc(S(=O)(=O)NCc2ccc3[nH]c(C)cc3c2)cc1	-46%	0%	18%	11µM*	8%
O=C(NCc1ccco1)c1ccccc1-c1nc(-c2ccc(F)cc2)no1	4%	5%	5%	?	3%
O=C1CCCc2c1cc(C(=O)O)c(=O)n2-c1ccccc1	-15%	23%	5%	0%	-7%
Fc1ccc(N2CCN(Cc3ccc4c(c3)CN(Cc3cccn3-c3ncccn3)CCO4)CC2)cc1	nt	nt	-12%	nt	nt
COc1cccc(-n2cc(CN(C)Cc3nc(Cc4cccc(F)c4)no3)cn2)c1	120%	11%	-4%	3%	-1%
CN(C)CCCN(C(=O)CCOc1ccccc1)c1nc2ccc(F)cc2s1	-4%	-5%	0%	0.63µM*	-3%
Oc1ccc(N2Cc3ccccc3C2)cc1	-27%	0%	22%	22µM*	1%
C(=C\c1ccco1)/C1=NN(c2ccccc2)C(c2ccco2)C1 (centres undefined)	-49%	0%	-14%	28µM*	-11%
Cc1cc2nc(-c3ccco3)cc(C(F)(F)F)n2n1	10µM*	-1%	-20%	-3%	15%
COc1ccccc1-c1cc(C(F)(F)F)nc(S(=O)(=O)CCCC(=O)N2CCOCC2)n1	65%	12%	22µM*	32µM*	?
O=[N+]([O-])c1ccc(NC(=S)N/C(=N/CS(=O)(=O)c2ccccc2)c2ccccc2)cc1	-7%	-8%	8%	20µM*	-2%
CC(=O)N(Cc1ccccc1)c1ncc2c(n1)c(=O)c(C#N)c1ccccn12	-32%	-5%	nt	45µM*	-10%
COCC1CCCN(Cc2ccc3c(c2)CN(C(=O)c2ccc(-c4ccc(C)o4)cc2)CCO3)C1 (centres undefined)	nt	nt	8%	nt	nt
CC(C)c1c(C(=O)NCCN2CCOCC2)cnn1-c1nccc(-c2cccs2)n1	nt	nt	-10%	nt	nt
CC(NC(=O)Cc1ccccc1)C(=O)O (centres undefined)	-4%	-7%	-19%	50µM*	-5%
S=c1[nH]nc(COc2ccccc2)n1/N=C/C(Cl)=C/c1ccccc1	-44%	52%	35µM*	8%	1%
